From PubChem
Mot1-301 SUMO = yeast Mot1-301 growth rescue at high temperature, primary screen, SUMOylation pathway inhibitor project, S. cerevisiae, ATP luminescence, 38.5C | S. cerevisiae Mot1-301 growth rescue; percent above DMSO median, 100 means doubled | growth rescue, % at 18.8 µM | 320,000 compounds, 1% hits | AID 2716, 2010;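 active means every valid replicate shows activation above 250% relative to neutral control wells; inactive means the rest, any valid replicate at or below 250%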;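 further: OY570 slx delta 5 strain wells were the positive control but not used for scaling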
ALR inh = inhibitors of human ALR sulfhydryl oxidase, primary screen, biochemical, H2O2 detection, HRP-luminol luminescence, single point | FAD-linked sulfhydryl oxidase ALR (Homo sapiens), P55789 | purified ALR, DTT oxidation | inhibition, % (no concentration beside the values) | 290,000 compounds, 3.8% hits | AID 485317, 2010;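 active means mean replicate inhibition above about 79%, with every replicate also reaching it, limit read from the data; inconclusive means only one of the two criteria met; inactive means mean below limit and not every replicate reaching it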
Target sequence (P55789 whole entry, looked up): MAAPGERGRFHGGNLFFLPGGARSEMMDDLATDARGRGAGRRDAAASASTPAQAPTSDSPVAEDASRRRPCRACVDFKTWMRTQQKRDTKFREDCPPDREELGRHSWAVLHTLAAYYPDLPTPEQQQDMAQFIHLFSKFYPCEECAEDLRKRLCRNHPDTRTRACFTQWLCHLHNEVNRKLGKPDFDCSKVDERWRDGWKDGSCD
M18AAP inhibitor = PfM18AAP inhibitors, malaria aminopeptidase, primary screen, biochemical, QFRET, recombinant enzyme; 290,000 compounds, 1.2% hits; AID 1822, 2009; M18 aspartyl aminopeptidase (Plasmodium falciparum 3D7); H-Glu-NHMec fluorogenic cleavage; inhibition, % at 7.35 µM;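 active means inhibition above the campaign mean inhibition over all tested compounds plus 3 SD, cut at about 28% in these data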;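 further: 0% = plate median of test compound wells and 100% = 2 mM ZnCl2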
HIF activator = HIF pathway transcriptional activators, primary screen, cell-based, U2OS HRE-luciferase, luminescence | U2OS HRE-luciferase reporter; normalized: DMSO 0%, desferrioxamine 100% | 300,000 compounds, 0.32% hits | activation, % at 7.5 µM (by protocol);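 active means mean activation of at least 10% of the iron chelator positive control signal, with at least half of replicates also reaching 10%; inconclusive means mean and replicate majority disagree about reaching 10%; inactive means mean and most replicates under 10%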
The depositor's hits bear a star; ? = inconclusive; . = no result given. Compounds with a hit are over-represented: about 5.3% of the library has one in this group of screens.

SMILES	Mot1-301 SUMO	ALR inh	M18AAP inhibitor	HIF activator
O=C(CCN1C(=O)/C(=C\c2ccco2)SC1=S)Nc1ccc(C(=O)O)c(O)c1	-21	.	30*	-1
O=C(CSc1nc2[nH]ncc2c(=O)[nH]1)NCc1ccc(F)cc1	-2	-2	5	0
O=C(NN=C1CCC(c2ccccc2)CC1)c1cc2c(s1)CCCC2 (configuration not stated)	292	2	-18	0
O=S(=O)(c1cccs1)N1CCN(c2ccccc2F)CC1	335*	-3	10	2
COc1ccc(-c2nc(CSCC(=O)N3CCc4ccccc4C3)c(C)o2)cc1OC	52	98*	3	0
O=C1/C(=C/c2ccco2)SC(=S)N1C1CCS(=O)(=O)C1 (configuration not stated)	13	-5	31*	-4
Nc1nc(Nc2ccccc2)nc2ccccc12	-34	-6	-6	2
O=C(NCCS(=O)(=O)N1CCCCC1)c1ccccc1	-17	-27	.	0
CCc1ccc(-n2c(=S)sc3c(=O)n(-c4ccccc4C)c(SCC(=O)O)nc32)cc1	-18	-6	4	2
CCOc1ccc(OCCC(=O)OC(C)C(=O)Nc2ccc(C(C)=O)cc2)cc1 (configuration not stated)	7	1	0	0
CCN1CCS/C1=C/C=C/C1=[N+](CC)CCS1	-9	97*	6	0
Cc1ccc2c(c1)Oc1ccc(NC(=O)CCl)cc1C(=O)N2	6	93*	-10	0
CCn1nc(Cc2cccc3ccccc23)c(C#N)c1N	-3	2	.	1
O=C(Nc1ccccc1N1CCCC1)c1ccccc1Cl	0	99*	10	0
CCC(C)[C@H]1CN=C(N)N1CCc1cccc(F)c1 (some centres not stated)	129	2	.	0
Cc1ccc(CN2CCSc3ccc(C(=O)NCCCN4CCOCC4)cc32)cc1	22	98*	3	1
Cc1ccc(NCCNc2ccc(C)cc2)cc1	17	99*	-9	0
Cc1cc(-c2ccccc2)nc2[nH]n(-c3ccccc3)c(=O)c12	-4	99*	-4	0
Cc1ccc(-c2nc3ncccn3c2NC2CCCCC2)o1	-7	99*	-5	0
COC(=O)C(NNc1ccc(F)cc1)(NC(=O)c1ccccc1)C(F)(F)F (configuration not stated)	24	0	-3	.
FC(F)(F)c1cccc(-n2c(Cn3nnc4ccccc43)n[nH]c2=S)c1	-3	44	19	1
COc1ccc(/C=N/NC(=O)c2ccco2)cc1Cn1nc(C)cc1C	146	77*	-6	1
CCOC(=O)c1sc2ncn(C(CC)C(=O)OC)c(=O)c2c1C (configuration not stated)	8	-1	-1	1
COc1ccc(/C=C/C(=O)ONC2=NCCCCC2)cc1OC	6	-9	1	0
O=C(NC(=S)Nc1ccc(O)cc1)C1CCCC1	-10	.	.	.
SMILES	Mot1-301 SUMO	ALR inh	M18AAP inhibitor	HIF activator
COc1ccccc1C(=O)Nc1ccc(N2CCCCC2)cc1	13	83*	1	3
Cc1c(C(=O)O)cccc1-c1ccc(/C=N/Nc2ccc(Br)cc2)o1	109	100*	-18	1
Cn1ccnc1/C(=N\NC(=O)c1ccccc1)c1cccc([N+](=O)[O-])c1	8	96*	3	-1
Oc1ccc(-c2nc3ncccn3c2Nc2ccc3c(c2)OCCO3)cc1	-3	93*	8	0
COc1ccc([C@H]2CC(=O)C=C(c3cccc(C(C)C)c3)C2)cc1	-6	-1	.	.
COc1ccc(C(CNC(=O)c2cc3ccccc3cc2O)N2CCOCC2)cc1 (configuration not stated)	-13	-80	.	0
COc1ccc(N2CCN(C(=O)[C@H](Cc3c[nH]c4ccccc34)NC(C)=O)CC2)cc1	-5	98*	-4	-1
COC(=O)C1=C(C(=O)OC)[C@@H]2N(C)c3ccc(OC)cc3[C@@]23C[C@@H](C(=O)OC)N=C3N1	-21	77*	.	1
Cn1cc(S(=O)(=O)N2CCCC2)cc1C(=O)Nc1cccc(C(F)(F)F)c1	333*	-3	-8	0
COc1cc(C(=O)NCC2CCCO2)cc(Br)c1OCc1ccccc1 (configuration not stated)	27	7	.	.
CC(C)Cc1nnc(NC(=O)CCC(=O)NCc2ccccc2Cl)s1	4	-6	3	0
CCCOc1ccc(C(C)=O)cc1CSc1nc(O)cc(=O)[nH]1	19	99*	-1	0
CC(C)(C)C(=O)Cn1nc(Cl)nc1Cl	30	-4	-3	0
Cc1cccc(N2CC(C(=O)Nc3nnc(SCC(=O)NCC4CCCO4)s3)CC2=O)c1 (configuration not stated)	-9	6	1	0
CCN(Cc1ccncc1)C(=O)c1ccco1	1	-2	-3	0
CCCCNC(=S)N(CCCN(C)C)Cc1cc2cc3c(cc2[nH]c1=O)OCO3	-2	-21	-1	0
O=C(NCC(=O)N1CCN(c2ncccn2)CC1)c1ccccc1OC(F)F	-5	.	.	.
Cc1c(NC(C)c2ccccc2O)c(=O)n(-c2ccccc2)n1C (configuration not stated)	14	54	-19	0
N#CC1=C2SCN(Cc3ccco3)CN2C(=O)CC1c1cccc2ccccc12 (configuration not stated)	6	-6	30*	0
Cc1ccc2c(c1)c1nnc(SCC(=O)Nc3ccc(N(C)C)cc3)nc1n2CC(=O)O	-5	100*	18	1
COc1ccccc1NC(=O)CSc1nc(O)cc(=O)[nH]1	-1	98*	-6	0
Cc1occc1C(=O)NCCc1ccc(Cl)cc1	14	96*	-23	1
CC(C)CC1NC(=O)N(CC(=O)N2CCN(S(=O)(=O)c3ccccc3)CC2)C1=O (configuration not stated)	2	-21	-10	0
Cc1ccc(/C=N/NC(=O)c2ccc(Br)o2)s1	-11	1	1	9.9*
CCCN(CC1CC1)C(=O)COC(=O)c1[nH]c(C)c(C(=O)OCC)c1C	6	-16	1	0
SMILES	Mot1-301 SUMO	ALR inh	M18AAP inhibitor	HIF activator
CCCc1nn(C)c(C(=O)Nc2ccc3ccccc3c2)c1Cl	-3	-8	-13	3
COc1cc(/C=N/NC(=S)N/N=C/c2cc(OC)c(OC)c(OC)c2)cc(OC)c1OC	-3	88*	10	1
Nn1c(SCC(=O)Nc2ccc3c(c2)OCCO3)nncc1=O	10	89*	5	0
CCNc1nc(NCC)n2c(SCC(=O)Nc3ccccc3F)nnc2n1	-3	.	.	0
CC(C)(C)NC(=O)C(=O)NC(=O)c1c(F)cccc1Cl	-10	2	-9	0
CSc1nc(C)cc(-c2cc(C(=O)Nc3ccccc3)on2)n1	-7	1	.	-1
